Screening data from PubChem BioAssay.
In the library only some 4.1% were active in any assay of this set; here they are far more common.
LMP1 NFkB inh: EBV LMP1-driven NF-kappaB luciferase reporter inhibitors, primary screen, cell-based, luminescence, single point | LMP1-induced NF-kappaB luciferase reporter cells | inhibition, % at 12.5 µM | hit rate 0.69% among 350,000; in the data active = inhibition above about 41%; inconclusive = no clear call, values can overlap the other calls
TRPM1 prom inh: inhibitors of MITF-dependent TRPM1 promoter reporter, primary screen, cell-based, SK-MEL-5, single point, luciferase; SK-MEL-5 TRPM1 promoter luciferase, 24 h; inhibition, % at 12.5 µM; hit rate 0.83% among 330,000; AID 488899, 2010;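 active = mean inhibition across replicates of 60% or more, whatever share of single replicates reaches that level; inconclusive = some that reach 60%, reason not given; inactive = mean inhibition across replicates below 60%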
Peg3 promoter: Peg3 promoter-driven luciferase inhibitors, primary screen, cell-based, HeLa, luciferase luminescence. HeLa PEG-Prom luciferase reporter, overnight. hit rate 1.7% among 360,000. inhibition, % at 20 µM;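 active = inhibition of at least 50% at 20 µM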
TWEAK-Fn14 inh: inhibitors of TWEAK-Fn14 signaling, primary screen, luciferase reporter cells, uHTS | hit rate 2% among 360,000 | TWEAK-stimulated Fn14 reporter cells, luciferase luminescence, 8 h | inhibition, % at 10 µM; in the data active = inhibition above about 50%
Shn3 3UTR inh: reduction of Shn3 3'UTR firefly luciferase signal, primary screen, Schnurri-3 inhibitor project, cell-based, Clone20 osteoblasts, set 2 | Clone20 osteoblast Shn3 3'UTR firefly luciferase, 24 h | inhibition, % at 12.5 µM | hit rate 0.52% among 360,000 | AID 588674, 2011;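 active = mean inhibition of at least 75% with every replicate also reaching 75%; inconclusive = mean inhibition at least 75% but some replicate below; inactive = mean inhibition below 75%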
TROY signal inh: inhibitors of TROY-driven NF-kB signaling, primary screen, Q293 LMP1-TROYcd cells, NF-kB luciferase, uHTS | hit rate 0.98% among 360,000 | AID 1347056, 2019 | inhibition, % at 10 µM | Q293 LMP1-TROYcd NF-kB luciferase reporter, 4 h;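 active = compounds whose plate-normalised and pattern-corrected inhibition of the luciferase reporter signal at the single screening dose is 50% or more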
Numbers stand for hits; n = inactive; u = inconclusive; x = no result given.

SMILES	LMP1 NFkB inh	TRPM1 prom inh	Peg3 promoter	TWEAK-Fn14 inh	Shn3 3UTR inh	TROY signal inh
O=C(CC1SC(N2CCCC2)=NC1=O)Nc1ccc(C(=O)NCCOc2ccccc2F)cc1 (centres undefined)	n	n	n	n	n	n
CCCCC(=O)N(C)c1c(CC)nc2c(OCCOc3ccccc3)cccn12	x	x	n	n	n	n
O=C(COC(=O)c1ccccc1Cc1ccccc1)Nc1ccc(SC(F)F)cc1	n	n	n	n	n	n
O=C(Cc1cccs1)NCCSc1c(-c2ccc(Cl)cc2)[nH]c2ccccc12	n	x	n	81.0	n	51.1
CCS(=O)(=O)N1CCC(c2nc3ccccc3[nH]2)CC1	n	n	n	n	n	n
CC(=O)N1CCN(C(=O)CSc2nnc(C)n2-c2ccccc2)CC1	n	n	n	n	n	n
Cc1cccn2c(=O)c3cc(S(=O)(=O)c4ccc(F)cc4)c(=N)n(Cc4ccco4)c3nc12	n	n	n	56	n	n
O=C(CCN1C(=O)C2C3C=CC(C3)C2C1=O)N1CCN(c2ccccc2Cl)CC1 (centres undefined)	85	n	n	n	n	n
CCCCCCCN1CCN=C1Nc1ccccc1	n	n	n	n	n	n
OC[C@H]1O[C@@H](n2cnc3c(NCc4ccco4)ncnc32)[C@H](O)[C@@H]1O	n	66	n	n	n	n
O=C(CNS(=O)(=O)c1ccc(Br)cc1)NC1CCCC1	n	n	n	n	n	n
COc1ccc(NC(=O)CN2C(=O)CSC(C)C2=O)cc1 (centres undefined)	n	n	55	n	n	n
O=C(OCC(=O)N1CCOCC1)c1ccccc1OCc1ccccc1	n	n	n	n	n	n
CCC(=O)N1CCCC(C)(C(=O)NS(=O)(=O)c2ccccc2Cl)C1 (centres undefined)	x	x	n	n	n	n
Cc1ccc(S(=O)(=O)Nc2cccc3cccnc23)cc1	n	83	109	107	n	79
Nc1nc(F)nc2c1ncn2[C@@H]1O[C@H](CO)[C@@H](O)[C@H]1O	91	93	95	87	96	51
Oc1ccccc1-c1nc(NC2CCCC2)c2ccccc2n1	n	n	n	n	n	60
CCOC(=O)c1ccc(-n2c(C)ccc2C)cc1	n	n	n	n	n	n
